This passage reports growth inhibition results from PubChem BioAssay (NCI).

About 79,000 compounds went through this panel and 15% of them were active in at least one assay; those are over-represented in the sample as a whole. A number with no mark means an inactive call. Activity calls are given as the source filed them. Rule as the data show it: active = growth inhibition above about 70%; inactive = the rest.

This experiment in a line: NCI Yeast Anticancer Drug Screen. Data for the sgs1 strain (AID 173).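 Also: 0% = growth of vehicle-only control cultures.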 As to conditions: S. cerevisiae sgs1 mutant, stronger effect = higher value. The procedure: Growth inhibition of yeast strains with defined genetic alterations is measured as a screen for potential anti-cancer activity. Selected strains with alterations in DNA damage repair or cell cycle control were exposed to compounds and growth inhibition was measured relative to vehicle treated controls. The strain used in this assay is sgs1

In the case of `COc1cccc2nc3ccccc3nc12`, the growth inhibition was -6% (at 1.2 µM); -8% (at 3.7 µM); 0% (at 11.0 µM); 38% (at 33.0 µM); 88% (active) (at 100.0 µM).
Regarding `O=[N+]([O-])c1ccc2c(c1)C(N1CCN(CCO)CC1)Cc1ccc(F)cc1S2` (stereo not given), the growth inhibition is, setting by setting: (at 1.2 µM) -1%; (at 3.7 µM) -1%; (at 11.0 µM) -2%; (at 33.0 µM) 0%; (at 100.0 µM) 80% (active).
As to `Nc1nc(-c2cccnc2)cc(-c2cc(-c3cccnc3)nc(N)n2)n1`, the growth inhibition is, setting by setting: (at 1.2 µM) -2%; (at 3.7 µM) -4%; (at 11.0 µM) -4%; (at 33.0 µM) -6%; (at 100.0 µM) -7%.
Regarding `OC1(c2ccccc2)CSC2=Nc3ccccc3C3CCN1N23` (stereo not given), the growth inhibition (at 1.2 µM) is -23%; the growth inhibition (at 3.7 µM) was -55%; the growth inhibition (at 11.0 µM) was -42%; the growth inhibition (at 33.0 µM) was 18%; the growth inhibition (at 100.0 µM) was 94% (active).
Regarding `O=C(COC(=O)c1cc(O)c(O)c(O)c1)c1ccc(-c2ccccc2)cc1`, the growth inhibition was -1% (at 1.2 µM); 1% (at 3.7 µM); 11% (at 11.0 µM); 63% (at 33.0 µM); 97% (active) (at 100.0 µM).
As to `O=C1CSc2cc([N+](=O)[O-])ccc2N1`, the growth inhibition (at 1.2 µM) was 19%; the growth inhibition (at 3.7 µM) is 19%; the growth inhibition (at 11.0 µM) was 17%; the growth inhibition (at 33.0 µM) was 36%; the growth inhibition (at 100.0 µM) is 11%.
On to `COc1cc(C2SCC(=O)N2c2ccc(-c3ccc(-n4c(-c5ccccc5)nc5ccccc5c4=O)cc3)cc2)cc(OC)c1OC` (stereo not given), for which the growth inhibition by setting is: (at 1.2 µM) -3%; (at 3.7 µM) -1%; (at 11.0 µM) 2%; (at 33.0 µM) -1%; (at 100.0 µM) -7%.
Regarding `Cc1ccc(C2C(Cl)C(=O)N2n2cnc3ccccc3c2=O)cc1` (stereo not given), the growth inhibition by setting is: (at 1.2 µM) 11%; (at 3.7 µM) 17%; (at 11.0 µM) 11%; (at 33.0 µM) 22%; (at 100.0 µM) 30%.
